An excerpt weighted towards active compounds, which were near 1.4% of everything screened.
Vif-A3G inh – inhibitors of Vif-APOBEC3G interaction. Q9HC16. actives 0.076% (n = 410,000). Potency, µM (doses to about 46.1 µM), for inactives: top-dose activity, negative = active, usual class: inhibitors. HeLa A3G-eYFP + Vif (tagged APOBEC3G with the HIV-1 protein that degrades it), YFP fluorescence, overnight; also: potency is read from the fitted curve at half-maximal effect; % is scaled to controls: 0 for no effect and ±100 for the full control effect; nearly all actives have a fitted effect of over 60% in size
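HeLa cells stably expressing Vif and C-terminally eYFP-tagged A3G, seeded overnight at 37 deg C, then exposed to compound by pintool overnight at 37 deg C. Rise in yellow fluorescence (Ex 488/Em 500-530, Acumen) marks blocked Vif-driven A3G degradation.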
S-ASM inh – human S-ASM enzyme inhibition | P17405 | placental ASM, HMU-PC fluorogenic substrate, 60 min | Potency, µM (series often up to 57.5 µM), for inactives: top-dose activity change, negative = inhibition, usual class: inhibitors | actives 0.006% (n = 340,000); also: potency is read from the fitted curve at half-maximal effect
Target sequence (P17405 47-631 limits assumed): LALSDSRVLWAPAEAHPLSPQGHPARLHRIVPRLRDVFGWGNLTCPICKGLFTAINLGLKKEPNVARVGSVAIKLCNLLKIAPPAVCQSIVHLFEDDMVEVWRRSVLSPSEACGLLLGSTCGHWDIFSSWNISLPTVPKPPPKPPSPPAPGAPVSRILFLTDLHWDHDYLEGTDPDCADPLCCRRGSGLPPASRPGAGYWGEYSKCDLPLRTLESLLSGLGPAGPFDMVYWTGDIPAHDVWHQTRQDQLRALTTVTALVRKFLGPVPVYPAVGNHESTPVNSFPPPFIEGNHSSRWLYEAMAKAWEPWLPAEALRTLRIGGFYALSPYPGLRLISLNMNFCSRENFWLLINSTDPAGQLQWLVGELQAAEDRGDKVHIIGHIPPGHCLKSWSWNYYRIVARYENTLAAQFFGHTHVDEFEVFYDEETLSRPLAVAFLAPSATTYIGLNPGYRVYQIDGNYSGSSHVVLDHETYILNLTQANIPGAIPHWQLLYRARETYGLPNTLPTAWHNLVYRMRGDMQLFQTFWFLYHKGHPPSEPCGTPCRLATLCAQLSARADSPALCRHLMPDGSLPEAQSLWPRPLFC
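Steps: dispense placental human ASM, pin compound, wait 10 min at room temperature, add HMU-PC0 substrate at 9 uM final, incubate 60 min at 37 °C, add stop solution raising pH to 10, read fluorescence.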
Akt phos inh – Akt phosphorylation inhibition. Neuro2A IGF-stimulated pAkt S473 HTRF, 20 min; active compounds read low. activity change, % for hits at 50 µM. actives 0.32% (n = 360,000). AID 651550; in the data active = activity change below about -80%; inconclusive = mostly about -51% to -80%; also: % is scaled to controls: 0 for no effect and ±100 for the full control effect
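Single-point screen (50 µM final compound) in Neuro2A cells stimulated 20 min with 6 nM IGF at 37 deg C. After lysis, Ser473-phosphorylated Akt read by HTRF (ex 330 nm, em 615/665 nm) as the 665/615 ratio.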
Vif-APOBEC3F blk – inhibitors of Vif-A3F interaction; HeLa A3F-eYFP + Vif (tagged APOBEC3F with the HIV-1 protein that degrades it), YFP fluorescence increase; actives 0.2% (n = 390,000); Potency, µM (series often up to 46.1 µM), without a hit: top-dose activity, negative = active; also: potency is read from the fitted curve at half-maximal effect; % of control where 0% means no effect; nearly all actives have a fitted effect of over 65% in size
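Fluorescence increase (Ex 488/Em 500-530) after overnight compound treatment at 37 deg C flags inhibition of Vif-driven A3F-eYFP loss in stable HeLa A3F-eYFP/Vif cells seeded overnight beforehand.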
ALOX12 inh – blocks human arachidonate 12S-lipoxygenase. actives 1.1% (n = 580,000). purified 12hLO, xylenol orange hydroperoxide absorbance. Potency, µM (doses to about 108 µM), inactives show at the highest dose activity change, negative = inhibition, actives largely listed as inhibitors. P18054; also: potency is read from the fitted curve at half-maximal effect; % is scaled to controls: 0 for no effect and ±100 for the full control effect
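Hydroperoxide product was detected by ferrous iron/xylenol orange as the 573 to 405 nm absorbance ratio. Arachidonic acid at 40 uM (final) was turned over for 30 min at room temperature by 150 nM human 12hLO, pH 7.0 Hepes buffer, after 15 min compound preincubation.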
TSG101-PTAP inh – blocks PTAP/TSG101 interaction to inhibit HIV-1 budding; Fluorescence polarization, FITC-PTAP peptide / Tsg101 binding; Potency, µM (titrated, usually from 115 µM), for inactives: at the highest dose activity change, negative = inhibition, usual class: inhibitors; 340,000 tested, under 10 active; active = well fitted inhibition curve with a large enough effect in the main read-out, with a control signal flat, not every such curve was filed as active; inconclusive = small, poorly fitted or top-dose-only effect, or effect the other way, or a change in a side signal; inactive = no such curve, though single readings can be large or run the other way; also: potency is read from the fitted curve at half-maximal effect; % of control where 0% means no effect
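Fluorescence anisotropy tracks displacement of a FITC-tagged PTAP peptide (50 nM) from the Tsg101 binding domain (10 uM), following a 20 min room-temperature incubation at pH 7.5.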
Active calls of the source: *; i = inactive; ? = inconclusive; . = not tested or not shown; ! = not active in a repeat. Unless noted, calls follow the shape of the dose curve; as a rule, active = well fitted curve in the direction sought with a large enough effect; inconclusive = small, poorly fitted or top-dose-only effect, or another doubt; inactive = no such curve, though single readings can be large; an effect the other way counts as inactive or inconclusive.

SMILES | Vif-A3G inh | S-ASM inh | Akt phos inh | Vif-APOBEC3F blk | ALOX12 inh | TSG101-PTAP inh
O=C1CC(c2cccc(Cl)c2)Cc2nc(N3CCOCC3)ncc21 (stereo unspecified) | -7.3% | -2.1% | i | -7.2% | 2.0% | -0.7%
CC(NCc1ccccc1C#N)c1ccccc1F (stereo unspecified) | . | . | . | . | 39.8µM* | .
COc1ccc(C(=O)Nc2ccc3c(c2)CN(Cc2cccc(OC)c2OC)C(=O)CO3)cc1OC | . | . | . | . | -2.7% | .
CCOC(=O)c1c(-c2ccco2)csc1NC(=O)CSc1nnc(N)s1 | -6.5% | -3.6% | i | 1.5% | -21.9% | 0.5%
Cc1cccc(C(C)C)c1NC(=O)COc1ccc(C(=O)Nn2c(C)ccc2C)cc1 | . | . | . | . | 17.9% | .
Cc1cccc(NC(=O)c2nn(-c3ccccc3)c(=O)c3ccccc23)c1C | . | . | . | . | -4.2% | .
N#Cc1c(-c2ccc(F)cc2)cc(-c2cccnc2)nc1N | 1.6% | 332.4% | i | -11.1% | -10.5% | 0.4%
CC(=O)NC1C(=O)N(CCN2CCOCC2)c2ccc(F)cc21 (stereo unspecified) | 1.0% | 5.5% | i | 0.1% | 39.8µM* | -3.9%
O=C(N/C(=C/c1cccc(Br)c1)c1nc(=S)[nH][nH]1)c1ccccc1 | -27.0% | -19.5% | i | 0.9% | 35.5µM* | -1.9%
FC(F)(F)c1ccc(Cl)c(N/N=C/c2ccccc2Cl)c1 | . | . | . | . | 35.5µM* | .
N#C/C(=C\c1ccc(Cl)cc1)c1nc2ncccc2[nH]1 | ? | 193.5% | -105.2%* | -1.2% | 0.5% | -1.4%
O=C(NC(=S)NC1CCCCCC1)c1cncc(Br)c1 | 0.8% | -2.5% | i | -8.4% | 31.6µM* | -3.4%
N#Cc1nc(COc2cccc(Cl)c2)oc1NCc1ccc2c(c1)OCO2 | . | . | . | . | 12.6µM* | .
CCNc1oc(/C=C/c2cccc(OC)c2)nc1C#N | . | . | . | . | 44.7µM* | .
Cc1cc(C)cc(NC(=S)/N=C(\N)Nc2nc(C)c3ccccc3n2)c1 | 1.0% | -5.6% | i | -14.5% | 44.7µM* | 1.8%
COc1cc(NC(=O)c2nccnc2C(=O)O)cc(OC)c1 | 1.9% | 1.5% | i | 3.9% | 4.47µM* | -2.3%
CC(C)c1ccc(NS(=O)(=O)c2ccc3[nH]cc(C(=O)NC4CCCCC4)c(=O)c3c2)cc1 | -6.5% | . | . | -1.3% | 35.5µM* | .
O=C(COC(=O)CNC(=O)c1ccccc1F)Nc1ncc(Cl)cc1Cl | -9.1% | 2.0% | i | -1.0% | 39.8µM* | -7.6%
CCCCCCSc1nnc(-c2cnn(-c3ccccc3)c2-n2cccc2)n1C | 2.7% | -2.9% | i | -2.0% | ? | 0.4%
O=C(Cc1ccc(Cl)cc1)N1CCC2(CC1)NC(=O)N(c1ccccc1Cl)N2 | . | . | . | . | 1.41µM* | .
Nc1cc(Cc2ccccc2)ccc1O | -8.9% | 3.5% | i | 10.0% | 5.62µM* | -7.7%
O=C1c2ccccc2C(=O)C1c1nccc2ccccc12 | -0.1% | -5.8% | i | -3.7% | 0.0% | 1.7%
COc1ccc(CNC(=O)C2Cc3ccccc3S2)cc1OC (stereo unspecified) | . | . | . | . | 11.5% | .
CCOC(=O)C1(Cc2ccccc2C(F)(F)F)CCN(CCCn2cccn2)CC1 | 3.6% | 3.0% | i | -20.9% | -15.5% | -0.6%
Cc1ccc(C(=O)/C=C/c2c[nH]c3ccccc23)cc1 | -27.0% | 119.3% | i | -8.1% | ? | -4.7%
CN1CCN(C(=O)c2ccc(Cn3cc(Cl)cn3)o2)CC1 | -0.1% | -3.2% | i | -3.2% | -6.3% | -1.4%
O=C1/C(=C\c2ccc(Br)o2)Cc2ccccc21 | -12.1% | 44.8% | i | -7.7% | ? | 0.1%
O=c1c2ccccc2nc(/C=C/c2ccc([N+](=O)[O-])o2)n1CCCO | ? | -2.0% | i | 22.4µM* | ? | -2.6%

Compound activity as filed in PubChem.
